The structures appear in SMILES notation. The source made the active and inactive calls. The calls were made as follows: active = hit-call score of the fitted dose curve at least 0.9, where 1 is the maximum; inactive = score below 0.9.

This is an account of results in PubChem BioAssay (EPA / NIEHS).

In assay [1] the target is Nuclear respiratory factor 1 (Homo sapiens) (UniProt Q16656). Nature of the assay: ATG_NRF1_CIS: Attagene CIS-FACTORIAL HepG2 Assay for human Nuclear Respiratory Factor 1 (NRF1) Orphan Gene (AID 2282987). To be noted: HepG2 NRF1 cis-element reporter, Attagene multiplex; actives raise or lower the signal. In outline: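 Endogenous NRF1-driven reporter transcription in transfected HepG2 cells after 24 h treatment. Readout: RT-PCR products, 6-FAM labelled and resolved by capillary electrophoresis; changes fitted both directions relative to DMSO.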
Sequence of Nuclear respiratory factor 1 (Homo sapiens) (Q16656 whole entry, looked up): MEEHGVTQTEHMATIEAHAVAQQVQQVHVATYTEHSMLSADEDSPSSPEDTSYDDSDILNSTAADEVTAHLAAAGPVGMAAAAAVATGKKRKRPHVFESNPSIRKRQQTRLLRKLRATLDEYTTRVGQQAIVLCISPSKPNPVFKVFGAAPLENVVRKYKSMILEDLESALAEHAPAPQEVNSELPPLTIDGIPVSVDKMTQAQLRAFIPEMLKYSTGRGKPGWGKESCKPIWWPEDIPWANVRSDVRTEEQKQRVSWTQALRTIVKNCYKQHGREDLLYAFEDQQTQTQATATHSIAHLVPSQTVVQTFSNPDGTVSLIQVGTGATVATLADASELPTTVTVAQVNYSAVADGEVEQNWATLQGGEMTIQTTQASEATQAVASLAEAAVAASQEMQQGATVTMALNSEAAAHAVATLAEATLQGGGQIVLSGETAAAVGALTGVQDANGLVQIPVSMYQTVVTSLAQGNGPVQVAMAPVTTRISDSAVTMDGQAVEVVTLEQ

Assay [2] is described as follows: ATG_NFI_CIS: Attagene CIS-FACTORIAL HepG2 Assay for human Nuclear Factor I (NFI) (AID 2282989). The conditions noted are these: HepG2 cis-regulatory reporter, NFI response element transcription; actives raise or lower the signal. In outline:
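Transient MRTU transfection of HepG2 → 24 h chemical dosing → total RNA, oligo(dT) RT → PCR, 6-FAM primer extension, HpaI cut → capillary electrophoresis. Endpoint fitted bidirectionally relative to DMSO.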

For assay [3], the target named is Myc proto-oncogene protein (Homo sapiens) (UniProt P01106). Nature of the assay: ATG_Myc_CIS: Attagene CIS-FACTORIAL HepG2 Assay for human Myelocytomatosis (Myc) Proto-Oncogene Transcription Factor (AID 2282990). To be noted: HepG2, Attagene cis-reporter transcription factor activity; actives raise or lower the signal. Summed up: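 Transiently transfected HepG2 cells bearing cis-promoter reporter units for endogenous transcription factors; 24 h exposure. Reporter mRNA measured by RT-PCR, 6-FAM primer extension, HpaI cut and capillary electrophoresis; bidirectional fit relative to DMSO.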
Sequence of Myc proto-oncogene protein (Homo sapiens) (P01106 whole entry, looked up): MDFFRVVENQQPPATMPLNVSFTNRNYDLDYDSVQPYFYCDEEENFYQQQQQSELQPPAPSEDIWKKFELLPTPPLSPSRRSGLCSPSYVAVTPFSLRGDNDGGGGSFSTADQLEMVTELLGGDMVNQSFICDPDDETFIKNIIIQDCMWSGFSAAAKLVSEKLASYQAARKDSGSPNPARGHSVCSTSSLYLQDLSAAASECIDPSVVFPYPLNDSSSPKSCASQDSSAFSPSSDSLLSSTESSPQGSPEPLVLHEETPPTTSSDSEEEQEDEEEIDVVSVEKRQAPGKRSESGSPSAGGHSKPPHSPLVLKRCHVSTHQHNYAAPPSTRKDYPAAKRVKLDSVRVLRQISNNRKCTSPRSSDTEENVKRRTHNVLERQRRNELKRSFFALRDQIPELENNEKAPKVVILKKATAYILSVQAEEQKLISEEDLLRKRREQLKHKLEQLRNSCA

A short description of assay [4]: ATG_NRF2_ARE_CIS: Attagene CIS-FACTORIAL HepG2 Assay for human Nuclear Factor Erythroid 2 Related Factor 2 (NFR2) response to Antioxidant Response Elements (ARE) (AID 2282992).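 As to AC50: reporter mRNA level measured by RT-PCR and capillary electrophoresis fluorescence.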 The conditions noted are these: HepG2 Attagene ARE/NRF2 reporter, transcription factor activity; actives raise or lower the signal. Summed up:
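Endogenous transcription factor activity in human liver HepG2 cells is tracked via a cis-element-driven reporter within a multiplexed set. mRNA induction is read by RT-PCR and capillary electrophoresis after 24 h, with DMSO as baseline.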

A short description of assay [5]: ATG_Oct_MLP_CIS: Attagene CIS-FACTORIAL HepG2 Assay for human Octamer-Binding Transcription Factor (Oct) (AID 2282993). The conditions noted are these: HepG2 Attagene cis-factorial Oct reporter, mRNA; actives raise or lower the signal. In outline: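 Transient MRTU transfection of HepG2 → 24 h compound treatment → RNA isolation, reverse transcription, PCR → 6-FAM primer extension, HpaI digest → capillary electrophoresis. Activity fitted both directions against DMSO.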

For assay [6], the target named is Cellular tumor antigen p53 (Homo sapiens) (UniProt P04637). Nature of the assay: ATG_p53_CIS: Attagene CIS-FACTORIAL HepG2 Assay for human p53 Transcription Factor (AID 2282994). To be noted: HepG2 p53 cis-element reporter, Attagene mRNA; actives raise or lower the signal. In outline:
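Steps: transfect HepG2 with multiplexed cis reporter constructs; dose chemicals 24 h; extract RNA, reverse-transcribe, PCR-amplify reporter sequences; FAM-label, HpaI-digest, resolve fragments by CE. Activity fitted both directions relative to DMSO.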

Assay [7] in a line: BSK_3C_TissueFactor: BioMAP Diversity Plus: 3C Assay for Tissue Factor Biomarker Activity (AID 2282997). The conditions noted are these: BioMAP 3C HUVEC, tissue factor biomarker readout; actives raise or lower the signal. Summed up:
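Cells used were primary human umbilical vein endothelial cells. They were dosed with chemical, and after 24 h Tissue Factor was quantified by ELISA. Curves were fitted bidirectionally with DMSO as baseline.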

Assay [8] in a line: BSK_3C_uPAR: BioMAP Diversity Plus: 3C Assay for Urokinase-type plasminogen activator receptor (uPAR) Biomarker Activity (AID 2282998). The conditions noted are these: BioMAP 3C HUVEC, uPAR biomarker ELISA; actives raise or lower the signal. In outline:
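ELISA readout of uPAR on human vascular endothelium (umbilical vein primary cells), taken 24 h after chemical dosing. Increases and decreases are both fitted relative to DMSO vehicle.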
For orientation: ELISA stands for enzyme-linked immunosorbent assay.

Assay [9] in a line: BSK_3C_VCAM1: BioMAP Diversity Plus: 3C Assay for Vascular cell adhesion molecule 1 (VCAM1) Biomarker Activity (AID 2282999). To be noted: BioMAP 3C HUVEC, VCAM1 ELISA, cytokine-stimulated; actives raise or lower the signal. In outline:
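HUVEC primary cells, 24 h compound exposure; VCAM-1 by ELISA; gain/loss of signal fitted bidirectionally vs DMSO baseline.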

Assay [10] is described as follows: ATG_NF_kB_CIS: Attagene CIS-FACTORIAL HepG2 Assay for human Nuclear Factor Kappa B (NF-kB) (AID 2282991). The conditions noted are these: HepG2 Attagene cis-factorial NF-kB reporter mRNA; actives raise or lower the signal. Summed up:
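Readout is reporter transcript level, gain or loss versus DMSO, measured 24 h post-dose via RT-PCR, fluorescent labelling and capillary electrophoresis. Human HepG2 liver cells carried transiently transfected CIS reporter constructs reflecting endogenous factors.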

Sequence of Cellular tumor antigen p53 (Homo sapiens) (P04637 whole entry, looked up, the tested form may be a part): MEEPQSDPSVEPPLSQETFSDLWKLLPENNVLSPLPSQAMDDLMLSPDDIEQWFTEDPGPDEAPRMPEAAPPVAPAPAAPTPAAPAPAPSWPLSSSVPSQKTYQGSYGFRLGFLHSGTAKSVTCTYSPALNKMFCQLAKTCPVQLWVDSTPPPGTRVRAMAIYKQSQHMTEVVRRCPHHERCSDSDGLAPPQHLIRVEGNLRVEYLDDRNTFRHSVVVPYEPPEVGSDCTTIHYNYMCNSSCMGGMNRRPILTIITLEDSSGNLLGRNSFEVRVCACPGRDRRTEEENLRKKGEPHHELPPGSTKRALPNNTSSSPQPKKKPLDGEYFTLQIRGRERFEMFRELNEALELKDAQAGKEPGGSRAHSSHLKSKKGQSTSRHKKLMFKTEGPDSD

`C=CCNCC=C`: the compound was called inactive in assay [1], in assay [2], in [3], in assay [4], in assay [5] and in assay [6].

In the case of `COC(=O)c1ccccc1C`, the call in assay [1], in [2], in assay [3] and in [6] was inactive.

Turning to `CC(=O)OCCc1ccccc1`, the compound was called inactive in assay [1], in assay [2], in [3], in [5] and in [6].

Regarding `O=C(Cl)c1ccc(C(=O)Cl)cc1`, the compound was called inactive in assay [1], in [2], in assay [3], in assay [4], in assay [5] and in assay [6].

As a reminder, the AC50 is the concentration giving half of the maximal activity seen. `CCCCC/C=C\C/C=C\CCCCCCCC(=O)O`: the call in assay [1], in assay [3], in assay [5] and in assay [6] was inactive. In addition, the AC50 in [2] is 163 µM (active).

In the case of `c1ccc2c(c1)[nH]c1ccccc12`, the compound was called inactive in assay [1], in assay [2], in assay [3], in assay [4], in assay [5] and in [6]. The outcome in [7], in [8] and in assay [9] was inactive.

`O=c1c(O)c(-c2ccc(O)cc2O)oc2cc(O)cc(O)c12`: the compound was called inactive in [1], in assay [2], in [3], in assay [5] and in [6].

For the compound `Clc1cc(Cl)c(Cl)c(Cl)c1Cl`, the call in assay [1], in [2], in [3], in assay [4], in assay [5] and in assay [6] was inactive. In addition, the result in assay [8] and in assay [9] was inactive. The AC50 in assay [7] was 3.97 µM (active).

Take `CCCCCCCCCCCC(=O)N(C)CC(=O)O`: the result in assay [1], in assay [2], in [3], in assay [5], in assay [7] and in [8] was inactive. In addition, the outcome in assay [9] was inactive. In addition, the concentration at half-maximal activity (AC50) in assay [4] is 97.5 µM (active).

Turning to `O=C(O)CCCC(=O)O`, the result in assay [1], in assay [2], in assay [3], in assay [4], in assay [5] and in assay [6] was inactive.

`C=Cc1cccc(C)c1`: the call in assay [1], in assay [2], in assay [3], in assay [4], in assay [5] and in [6] was inactive.

Take `CN(C)c1ccc2nc3ccc(=[N+](C)C)cc-3sc2c1`: the AC50 in [1] was 15 µM (active); in assay [4], 2.2 µM (active). The outcome in assay [2], in assay [3], in [5] and in assay [6] was inactive.

As for `O=C1CCCCC1C1CCCCC1` (configuration not stated), the compound was classed as inactive in assay [1], in assay [2], in [10], in assay [4] and in assay [5].

As for `CC(C)=CCCC(C)=CC#N`, the compound was called inactive in assay [1], in assay [2], in assay [3], in assay [4] and in assay [6].

Turning to `CCCCCCC=O`, the outcome in [1], in assay [2], in [10], in [4], in assay [5] and in [6] was inactive. Also, the outcome in [7], in assay [8] and in assay [9] was inactive.

In the case of `CCC[Si](OC)(OC)OC`, the call in [1], in [2], in assay [10], in [4] and in assay [6] was inactive.

For the compound `C=CCCCCCCCCOC(C)=O`, the outcome in assay [1], in [2], in [4] and in assay [5] was inactive.

Regarding `CC1C(C)(C)C2=C(C(=O)CCC2)C1(C)C` (configuration not stated), the compound was classed as inactive in assay [1], in [2], in assay [10], in assay [4], in assay [5] and in [6].

For the compound `CCCCCCCCCCCCCC(=O)OC(C)C`, the outcome in assay [1], in [2], in assay [10], in assay [5] and in assay [6] was inactive.

Take `C=CC(=O)NC(C)(C)C`: the call in [1], in assay [2], in assay [10], in assay [5], in [7] and in assay [8] was inactive. In assay [9], the outcome was inactive. Moreover, in assay [4], the AC50 was 28 µM (active).

As for `O=C(O)/C=C/c1ccccc1`, the result in assay [1], in assay [2], in [10], in [4], in [5] and in assay [6] was inactive.

Consider `C=Cc1ccc(OC(C)=O)cc1`, for which the compound was classed as inactive in assay [1], in assay [2], in assay [10] and in [6]. For the same compound, the figures for the AC50 in assay [4] and in assay [5] were 6.87 µM (active) and 55.4 µM (active), respectively.

On to `CCCCCCOC(=O)CCCCC(=O)OCCCCCC`, for which the call in [1], in assay [2], in assay [10], in assay [4], in [5] and in assay [6] was inactive. The outcome in assay [7], in [8] and in assay [9] was inactive.

For `COCC(=O)O`, the compound was called inactive in [1], in assay [2], in [10], in assay [4], in assay [5] and in assay [6].

With `N#CC1(N)CCCCC1`, the result in assay [1], in assay [2], in [4], in [5] and in assay [6] was inactive.

In the case of `N#Cc1ccc(C2CCCc3cncn32)cc1` (configuration not stated), the compound was called inactive in assay [1], in assay [2], in assay [10], in assay [4] and in [6].

With `CCC1(C)C(=O)N(Cl)C(=O)N1Cl` (configuration not stated), the compound was called inactive in [1], in assay [10], in [6], in [7], in [8] and in assay [9]. For the same compound, the concentration at half-maximal activity (AC50) in assay [2] was 60.6 µM (active); in assay [4] it was 27.1 µM (active); in assay [5], 27.4 µM (active).

Regarding `CCCCCOC(=O)CCCCC`, the result in assay [1], in assay [2], in [10], in assay [4], in [5] and in assay [6] was inactive.

Turning to `Cn1ccnc1`, the compound was classed as inactive in assay [1], in assay [2], in assay [10], in assay [4], in assay [5] and in assay [6].

`CCC(=O)C1CC(C(C)C)CC=C1C` (configuration not stated): the compound was called inactive in [1], in [2], in assay [10] and in assay [5]. Moreover, in assay [4], the concentration at half-maximal activity (AC50) is 40.1 µM (active).

Take `CC(C)[N+](C)(CCOC(=O)C1c2ccccc2Oc2ccccc21)C(C)C`: the call in assay [1], in assay [2], in [10], in assay [5], in [6] and in [7] was inactive. In addition, the result in assay [8] and in [9] was inactive.

Consider `O=C1CCCCCCCCCCCN1`, for which the call in assay [1], in assay [2], in [10], in assay [4], in assay [5] and in [6] was inactive. For the same compound, the result in [7], in assay [8] and in [9] was inactive.
